Screening data deposited in PubChem BioAssay by National Center for Advancing Translational Sciences (NCATS).
Marburg entry: inhibitors of Marburg virus binding or entry into cells; Marburg virus pseudotype entry/binding inhibition, cell-based; Potency, µM (top dose mostly 49.2 µM), actives largely listed as inhibitors; actives 6.5% (n = 18,000)
LASV entry inh: Lassa virus entry inhibition; actives 4.1% (n = 18,000); Lassa virus pseudotyped entry inhibition, cell-based qHTS; Potency, µM (doses to about 49.2 µM), actives largely listed as inhibitors
Each line names hits and unclear results; the compound was inactive in the other large screens; ! = a repeat was not active. Rows were chosen to be rich in hits. Some 8.6% of all compounds tested hit in one or more screens of this group. The call rests on the fitted dose curve; tested in HEK293 cells.

COc1ccccc1-c1nc(NCc2ccccc2)c2ccccc2n1	Marburg entry 13µM, LASV entry inh 14µM
CC1=C(O)C(=O)[C@H]2O[C@@H]2C1=O	LASV entry inh 11.2µM
Cc1ccc(NC(=O)c2ccnc(N3CCCC3)c2)cc1-c1ccc(C(=O)NCC2CC2)cc1	none (no result: LASV entry inh)
COc1cc(Nc2ncc(-c3ccccc3)o2)cc(OC)c1	none
CCC(C(=O)O)c1ccccc1 (centres undefined)	none
O=C1C=C2C(=CCOC2O)O1 (centres undefined)	Marburg entry 1.1µM, LASV entry inh 3.2µM
Cc1ccc(CN2C[C@H](Sc3ccccn3)C[C@H]2C(=O)Nc2ccc3sc(C)nc3c2)cc1	Marburg entry inconclusive
CC(C)(C)c1ccc(O[C@@H]2[C@H](O)CO[C@@H]2C=CC#Cc2ccccc2)cc1	none
CCc1cc2c(nc1CC)CCN(CCC(C)=NOC[C@@H](C)[C@H](OCc1ccccc1)C(C)C)C2	none
CCCCCC(=O)N1C[C@@H](O)[C@H](n2cc(COC(=O)c3ccccc3)nn2)C[C@H]1c1ccc(Cl)cc1	Marburg entry inconclusive
C[C@H]1[C@@H](c2ccccc2)Oc2c(Cl)cccc2S(=O)(=O)N1Cc1ccc(F)cc1F	Marburg entry inconclusive
CC(C)=CCCC(C)=CCON=C1C[C@@H](O)[C@@H](O)[C@@H]2[C@H]3C(=O)N(c4cccc(Oc5ccccc5)c4)C(=O)[C@@H]3CC[C@H]12	none
CN(C)CCOc1ccc(/C(=C(/CCCl)c2ccccc2)c2ccccc2)cc1	Marburg entry inconclusive
Nc1ncn([C@@H]2O[C@H](CO)[C@@H](O)[C@H]2O)c(=O)n1	Marburg entry inconclusive, LASV entry inh 6.3µM
c1cnn2ncc(-c3ccnc(Nc4ccc5c(c4)OCCO5)n3)c2c1	Marburg entry 2.8µM (no result: LASV entry inh)
CCCCCCN1C[C@@H](O)[C@H](n2cc(C3CC3)nn2)C[C@H]1c1ccc(OC)cc1	none
COc1cc(NS(C)(=O)=O)ccc1Nc1c2ccccc2nc2ccccc12	Marburg entry inconclusive, LASV entry inh 3.2µM
CC(C)c1ccc(-c2cc(-c3cn[nH]c3-c3ccccn3)ccn2)cc1	none
CC(=O)N[C@@H](CSC(=O)[C@]1([C@@H](O)C(C)C)NC(=O)[C@H](C)[C@@H]1O)C(=O)O	Marburg entry inconclusive, LASV entry inh 3.5µM
C[C@H]1CC[C@]2(NC1)O[C@H]1C[C@H]3[C@@H]4CC[C@H]5C[C@@H](O[C@@H]6O[C@H](CO)[C@H](O[C@@H]7O[C@H](CO)[C@@H](O)[C@H](O[C@@H]8OC[C@@H](O)[C@H](O)[C@H]8O)[C@H]7O[C@@H]7O[C@H](CO)[C@@H](O)[C@H](O)[C@H]7O)[C@H](O)[C@H]6O)CC[C@]5(C)[C@H]4CC[C@]3(C)[C@H]1[C@@H]2C	Marburg entry 4.5µM, LASV entry inh 14µM
CC[C@H](C)[C@H](NC(=O)[C@H](Cc1ccc(O)cc1)NC(=O)[C@@H]1CCCN1C(=O)[C@@H](NC(=O)[C@@H](N)CCCCN)[C@@H](C)CC)C(=O)N[C@@H](CC(C)C)C(=O)O	none
CCC(O)CNC(=O)c1cnn(-c2ncc3c(n2)-c2ccc(OC)cc2CC3)c1C1CC1 (centres undefined)	none
COc1ccc(-c2nn3ncccc3c2-c2ccnc(Nc3cccc(C(F)(F)F)c3)n2)cc1	Marburg entry 13µM, LASV entry inh inconclusive
CCC(=O)c1ccc2c(c1)N(CCCN(C)C)c1ccccc1S2	Marburg entry 22µM, LASV entry inh 32µM
COc1ccc(O[C@H]2C=C[C@@H](c3ccccc3)O[C@H]2COC(=O)CCC(C)=NO[C@@H](C)c2cc(-c3c(C)cc(C)cc3C)no2)cc1	none
COc1cccc(C=NNc2ncnc3c2cnn3-c2cccc(OC)c2)c1	none
CN(C)[C@H]1CCN([C@H]2C[S+](=O)([O-])N[C@H]2COCc2ccccc2)C1	none
C=C(C[C@]1(C(=O)OC)C[C@]2(CC=C(C)C)C(=O)C(C(=O)CC(C)C)=C(O)[C@@](CC=C(C)C)(C1)C2=O)C(=O)OC	none (no result: LASV entry inh)
COc1ccc(C(OCCN2CCC[C@H](C(=O)O)C2)(c2ccc(OC)cc2)c2ccc(OC)cc2)cc1	LASV entry inh 4.47µM
CCN(CC)CCCCN1c2ccccc2Oc2ccc(Cl)cc21	Marburg entry 6.3µM, LASV entry inh inconclusive
CCN1\C(=C/C=C/C=C/c2sc3ccccc3[n+]2CC)Sc2ccccc21	Marburg entry 7.1µM, LASV entry inh 11µM
CCCCCC(=O)N1C[C@H](O)[C@@H](n2cc(C3CC3)nn2)C[C@H]1c1ccc(C)cc1	none (no result: LASV entry inh)
CN[C@@H](C)[C@H](O)c1ccccc1	none
OCCc1ccccc1	none
CCCCCCN1CCN(C2CN(CCc3ccccc3)S(=O)(=O)C2)CC1 (centres undefined)	none
CC1(C)C(=O)NC2=C1C(=O)C(=O)c1ccccc12	Marburg entry 4µM, LASV entry inh 13µM
CN1CCC(Nc2ncc3ncnc(Nc4ccc(F)c(Cl)c4)c3n2)CC1	Marburg entry 10µM
CC(=O)OC[C@H]1O[C@H](C#Cc2ccc(F)cc2F)C=C[C@H]1OC(C)=O	none
C[C@H]1[C@H]2Cc3ccc(O)cc3[C@]1(C)CCN2CCc1ccccc1	Marburg entry 18µM, LASV entry inh 32µM
Nc1ccccc1S(=O)(=O)Nc1cccc2cccnc12	Marburg entry 7.1µM, LASV entry inh 18µM
CC(=O)N[C@@H](CSC/C=C(\C)CCC=C(C)C)C(=O)O	none
CC(=O)c1ccc2c(c1)N(CCCN1CCN(CCO)CC1)c1ccccc1S2	Marburg entry 10µM, LASV entry inh 28µM
CN1CCc2c(c3ccccc3n2Cc2ccccc2)C1	Marburg entry 17.8µM, LASV entry inh inconclusive
CC1=C[C@@H](C)OC2(C1)C(=O)N(CC1CC1)c1cccc(Br)c12 (some centres undefined)	none
C[C@@H]1CC=C[C@@H]2[C@H]1C(=O)N(Cc1ccccc1)[C@H]2c1cccc(Br)c1	none
CC(C)C[C@H]1COc2c(Cl)cccc2S(=O)(=O)N1Cc1cccc(F)c1	none
CC(=O)Nc1ccc(C(=O)N2CCCC(c3nc(SCc4ccccn4)ncc3C)C2)cc1 (centres undefined)	none
Oc1ccc(Cl)c2cccnc12	none
[H+].[H+].[Hg+2].[O-]B([O-])[O-].[c-]1ccccc1	Marburg entry inconclusive, LASV entry inh 1µM
Oc1cccc(O)c1O	Marburg entry inconclusive
CCN(CC)CCO[C@H]1CC[C@@]2(C)C(=CC[C@@H]3[C@@H]2CC[C@]2(C)C(=O)CC[C@@H]32)C1	none
CCCCCCCCNS(=O)(=O)CCNCCc1ccccc1	none
